KKLEB cytotox: cytotoxicity in KKLEB CF airway cells, primary screen, cytotoxicity control for CF NF-kB inhibitor project, cell-based, uHTS, fluorescence assay plates; activity change (cytotoxicity), % at 5 µM; AID 602141, 2011; KKLEB CF airway cells viability, ATPlite luminescence, overnight; hits give low values; cells stimulated with P. aeruginosa culture filtrate; 360,000 compounds, 0.36% hits;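 active = corrected activity change at or below -50% at 5 µM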
Shn3 inh set2: reduction of Shn3 3'UTR firefly luciferase signal, primary screen, Schnurri-3 inhibitor project, cell-based, Clone20 osteoblasts, set 2; Clone20 osteoblast Shn3 3'UTR firefly luciferase, 24 h; inhibition, % at 12.5 µM; 360,000 compounds, 0.52% hits;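 active = mean inhibition of at least 75% with every replicate also reaching 75%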;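 note: 0% = median of neutral control wells and 100% = pilot-screen positive control compound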
TRPM1 prom inh: inhibitors of MITF-dependent TRPM1 promoter reporter, primary screen, cell-based, SK-MEL-5, single point, luciferase; 330,000 compounds, 0.83% hits; AID 488899, 2010; inhibition, % at 12.5 µM; SK-MEL-5 TRPM1 promoter luciferase, 24 h;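 active = mean inhibition across replicates of 60% or more, whatever share of single replicates reaches that level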
HIF-2a block: HIF-2a reporter inhibitors, primary screen, luminescence, 786-0 RCC cells | 786-0 RCC cells HIF-2a reporter, luciferase luminescence, overnight | inhibition, % at 18.8 µM | 360,000 compounds, 0.72% hits;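 active = inhibition of the luminescence signal of 40% or more relative to plate controls, in a single-dose primary screen at 18.75 µM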
CF NFkB inh: inhibitors of PAF-induced NF-kB signaling, primary screen, cell-based, GFP fluorescence, uHTS; KKLEB NF-kB-GFP reporter, GFP fluorescence overnight; inhibition, % at 5 µM; 360,000 compounds, 0.86% hits; AID 588850, 2011;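 active = at least 50% inhibition at 5 µM, scaled per plate between neutral and stimulator controls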;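 note: PAF is a Pseudomonas aeruginosa culture filtrate used as stimulus; plate controls were PAF-stimulated DMSO wells for no effect and unstimulated DMSO wells for full effect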
Peg3 prom inh: Peg3 promoter-driven luciferase inhibitors, primary screen, cell-based, HeLa, luciferase luminescence | inhibition, % at 20 µM | HeLa PEG-Prom luciferase reporter, overnight | AID 588405, 2011 | 360,000 compounds, 1.7% hits;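 active = inhibition of at least 50% at 20 µM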
Active calls of the source: *; ? = inconclusive; · = not tested or not shown. Compounds with a hit are over-represented: about 2.8% of the library has one in this group of screens.

SMILES	KKLEB cytotox	Shn3 inh set2	TRPM1 prom inh	HIF-2a block	CF NFkB inh	Peg3 prom inh
CC(=O)Nc1ccc(C=NNC(=O)c2ccc(NS(=O)(=O)c3cccs3)cc2)cc1	7.7	-0.4	-2.2	-36.2	-10.3	99.8*
COc1ccccc1/C=C1/C(=O)N(c2ccccc2)N=C1C	-12.3	15.5	12.9	44.7*	3.5	6.3
COc1ccc(CC(=O)NCc2ccccc2F)cc1S(=O)(=O)N1CCOCC1	9.2	64.4	·	7.3	-28.8	3.4
CCOC(=O)c1c2ccc(OCC(=O)NN)cc2n2ccccc12	7.0	8.0	-6.7	15.2	-24.7	15.0
Cc1ccc(C)c(NC(=S)N/N=C/C(C)c2ccccc2)c1 (configuration not stated)	11.3	-13.9	3.3	8.3	-0.8	1.2
Cc1ccc2nc(NNC(=O)c3ccc4c(c3)OCCO4)sc2c1	-16.4	-10.7	·	-18.2	25.0	-10.5
COC(=O)C1=C(C)N(Cc2ccccc2)C(=NCCc2c[nH]c3ccccc23)N[C@H]1c1cccc(F)c1	-23.1	97.5*	45.5	2.6	24.2	101.9*
Cc1ccc(C2(c3ccccc3)NC(=O)N(CC(=O)N(C)C3CCS(=O)(=O)C3)C2=O)cc1C (configuration not stated)	10.6	-8.3	-2.4	14.9	10.1	-6.1
Cn1c(NCCN2CCCC2)nc2cc(-c3cccc(C(F)(F)F)c3)sc2c1=O	2.3	-5.3	·	-75.6	-0.5	58.1*
O=C(NCCOc1ccc(F)cc1)c1ccccc1SCc1ccccc1	2.7	-30.1	-0.6	15.9	3.5	60.3*
Cc1ccc(S(=O)(=O)c2c(C)nn(C(C)(C)C)c2OC(=O)c2ccco2)cc1	-2.5	-0.7	-7.9	-17.6	21.7	44.5
O=C(COc1ccc([N+](=O)[O-])cc1)Nc1ccc2c(c1)CCC2	1.9	-34.7	-9.6	-200.2	-2.6	-73.4
COc1cc([C@H]2c3[nH]c4ccccc4c3C[C@H]3C(=O)N4[C@@H](c5cc(OC)c(OC)c(OC)c5)c5[nH]c6ccccc6c5C[C@H]4C(=O)N23)cc(OC)c1OC	-22.7	19.8	·	52.2*	39.4	38.6
CCN(CC)C(=O)C1CCCN(c2ncnc3c2cnn3-c2ccc(Cl)cc2)C1 (configuration not stated)	-5.6	14.7	59.5	50.1*	-1.2	55.6*
Cn1c(=O)c2c(nc(NCc3ccco3)n2C/C=C/c2ccccc2)n(C)c1=O	0.7	87.9*	54.0	20.5	14.6	29.2
CCCCn1c(/C=N/Nc2nc3ccccc3[nH]2)nc2ccccc21	-6.4	63.7	8.8	-135.0	2.1	-28.9
CN(C)S(=O)(=O)N(CC(=O)Nc1ccc(S(=O)(=O)N2CCCC2)cc1)c1ccccc1	4.8	1.7	14.1	8.9	11.3	12.7
CN(C)CCCN(C(=O)CCc1ccccc1)c1nc2ccc(Cl)cc2s1	-39.5	-25.8	5.8	-20.2	33.5	108.0*
COc1ccc2c(-c3ccc(OCCN4CCCCC4)cc3)c(-c3ccccc3OC)sc2c1	-22.2	-0.6	19.8	-8.0	30.8	92.1*
Cc1nonc1CC(=O)NC1CCCc2c1cnn2-c1ccc(F)cc1F (configuration not stated)	-4.7	-2.4	9.4	-16.7	9.8	-31.6
CN(C)CCCNc1nc2cc(-c3ccc(F)cc3)sc2c(=O)n1C	-6.9	14.7	·	-41.1	-4.1	90.4*
CC(C)(C)OC(=O)NCCCCCc1cn([C@@H](CO)C(=O)NCCCCCCCCCCC(=O)N2CCN(C(=O)OC(C)(C)C)CC2)nn1	4.9	34.4	58.4	-64.5	8.3	92.7*
Cc1cc(C)c(C)c(S(=O)(=O)N2CCN(c3ncnc4ccccc34)CC2)c1C	2.6	86.4*	45.0	10.1	20.3	42.9
COc1ccc(Nc2cc(NCCCO)c([N+](=O)[O-])c3nonc23)cc1	-6.0	19.4	19.1	-9.3	-14.2	29.9
NS(=O)(=O)c1ccc(CCNC(=O)c2cccc(S(=O)(=O)N3CCc4ccccc43)c2)cc1	9.0	-6.6	·	26.1	-30.9	14.1
SMILES	KKLEB cytotox	Shn3 inh set2	TRPM1 prom inh	HIF-2a block	CF NFkB inh	Peg3 prom inh
COc1ccc(-n2c(C)cc(/C=C3\C(=N)N4N=C(CC(=O)N5CCOCC5)SC4=NC3=O)c2C)cc1	-10.1	-18.0	-3.3	-1.8	26.4	13.0
C(C#CCCCCCCCCC[n+]1ccccc1)#CCCCCCCCCC[n+]1ccccc1	-38.0	?	100.7*	36.8	52.6*	104.7*
Cc1c(C(=O)NCC2COc3ccccc3O2)oc2ccc(S(=O)(=O)N3CCOCC3)cc12 (configuration not stated)	-21.4	28.4	25.0	3.5	-3.9	72.9*
COc1ccc(NC(C)=O)c(C)c1	2.5	6.9	1.9	18.9	-14.5	-3.3
NC(=S)NN=C1c2ccccc2-c2cc(Br)ccc21	10.1	-6.9	18.7	8.0	-164.5	16.3
COc1ccc(OC)c(N=Nc2c(O)c3ccccc3[nH]c2=O)c1	-19.5	-7.4	26.0	5.1	5.7	70.0*
Cc1cc(NC(=O)/C=C/c2cccc(F)c2)n(-c2nc3ccccc3[nH]2)n1	-30.7	4.2	-21.2	-21.9	33.3	-25.0
COc1cc2c(cc1OC)CN(c1ccc(C(N)=O)cc1[N+](=O)[O-])CC2	4.1	21.8	6.7	-3.7	5.6	-2.5
CC1(C)CC2(OC2c2ccccc2[N+](=O)[O-])C(=O)c2ccccc21 (configuration not stated)	-13.7	15.2	·	23.5	10.5	18.9
CN(C)CCOc1ccc2c(c1)C(=O)C(=Cc1ncc([N+](=O)[O-])n1C)C2	-16.5	50.9	·	21.3	-64.1	103.2*
O=S(=O)(Nc1cc(C(F)(F)F)ccc1N1CCOCC1)c1ccc2ccccc2c1	-4.5	11.6	-5.2	21.5	23.2	50.5*
CCn1cc(Cl)c(C(=O)Nc2ccccc2C(N)=O)n1	-6.0	-23.8	-21.7	-112.5	-3.0	-81.1
CCN1C(=O)CCN(C2CCCC2)c2nc(Nc3ccc(C(=O)NC4CCN(C)CC4)cc3OC)ncc21	-16.1	-10.1	76.1*	-35.5	-156.3	66.0*
Cc1ccc(S(=O)(=O)N2CCN(C(=O)c3ccnn3C)CC2)cc1C	2.9	-9.9	-1.3	7.5	-3.4	10.8
COc1ccc(CC2(CO)CCN(CC3=Cc4cc(Cl)ccc4OC3)CC2)cc1	-11.5	90.4*	21.4	-18.3	6.5	27.8
Cc1ccc(NC(=O)Nc2nnc(CSCCOc3ccc(Cl)cc3)s2)cc1	7.6	18.0	9.2	8.2	8.0	16.0
